Experiment [1] in a line: Cell Viability - LYMP2-025 (AID 976). In short, it runs like this: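 Human lymphoblastoid LYMP2-025 cells, 2500/well, exposed 24 h at 37 C in complete medium in 1536-well qHTS. Viability as cellular ATP by CellTiter-Glo luminescence; AC50 from Hill fits of concentration-response data.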
A short description of experiment [2]: Cell Viability - LYMP2-003 (AID 965).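 Note: cells exposed to compounds for 24 h before reading; nearly all actives have a fitted effect of over 50% in size.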 In short, it runs like this:
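CellTiter-Glo luminescence (cellular ATP) after 24 h compound exposure at 37 C in complete medium; 2500 cells/well, 5 h settling beforehand. Concentration-response fitted to standard Hill equation for AC50. Tetraoctylammonium bromide served as positive control.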

Experiment [3] in a line: Cell Viability - LYMP2-004 (AID 966). Note: nearly all actives have a fitted effect of over 65% in size. In a few lines:
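Lymphoblastoid LYMP2-004 cells, 2500 per well, were preincubated for 5 hr and then treated with compound for 24 h at 37 C in complete medium. Viability was read as cellular ATP by CellTiter-Glo luminescence, and AC50 values were taken from Hill fits to concentration-response data.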

Experiment [4] can be described thus: Cell Viability - LYMP2-005 (AID 967). In short, it runs like this:
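Steps: seed 2500 LYMP2-005 cells/well, incubate 5 h at 37 C, add compound, incubate 24 h at 37 C, add CellTiter-Glo, wait 30 min at RT, read luminescence. Concentration-response data fitted to Hill equation for AC50.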

A short description of experiment [5]: Cell Viability - LYMP2-009 (AID 968). Note: nearly all actives have a fitted effect of over 55% in size.
A short description of experiment [6]: Cell Viability - LYMP2-011 (AID 969). Note: nearly all actives have a fitted effect of over 60% in size. In a few lines:
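2500 cells/well in complete medium, compound-treated 24 h at 37 C. Viability read as intracellular ATP by CellTiter-Glo luminescence after 30 min at room temperature. AC50 from Hill fits of qHTS concentration-response data.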

Experiment [7] can be described thus: Cell Viability - LYMP2-013 (AID 970). Note: nearly all actives have a fitted effect of over 55% in size. In short, it runs like this:
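Human lymphoblastoid LYMP2-013 cells, 2500/well, treated 24 h at 37 C in complete medium; viability as intracellular ATP by CellTiter-Glo luminescence after 30 min. AC50 from Hill fits of qHTS concentration-response.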

Experiment [8] in a line: Cell Viability - LYMP2-017 (AID 972). Note: nearly all actives have a fitted effect of over 55% in size. In short, it runs like this: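 LYMP2-017 human lymphoblastoid cells (2500/well) settled 5 hr at 37 C, then exposed to compound 24 hr at 37 C in complete medium. Viability taken as intracellular ATP by CellTiter-Glo luminescence after 30 min at RT; AC50 from Hill fits.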
The nature of experiment [9]: Cell Viability - LYMP2-019 (AID 973). Note: nearly all actives have a fitted effect of over 55% in size. In a few lines:
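Human lymphoblastoid LYMP2-019 cells (2500/well) preincubated 5 h at 37 C, then treated 24 h at 37 C in complete medium. Viability by CellTiter-Glo ATP luminescence after 30 min at room temperature; AC50 from Hill fits.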

The nature of experiment [10]: Cell Viability - LYMP2-023 (AID 975). Note: nearly all actives have a fitted effect of over 55% in size. In a few lines:
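LYMP2-023 human lymphoblastoid cells, 2500/well, preincubated 5 hr at 37 C, then compound-treated 24 hr at 37 C in complete medium. CellTiter-Glo luminescence (ATP) after 30 min at room temperature; AC50 from Hill-equation fits; tetraoctylammonium bromide positive control.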

Results filed as inconclusive are left out. The source made the active and inactive calls. Calls come from the whole dose curve; as a rule, active = well fitted curve in the direction sought with a large enough effect; inconclusive = small, poorly fitted or top-dose-only effect, or another doubt; inactive = no such curve, though single readings can be large; an effect the other way counts as inactive or inconclusive. Numbered stars: 1 amine (or outer) side, 2 acyl side, 3 side chain; on linkers, the order of the positions; unused ones are H or OH. Bridge positions count the residues as written; N and C are the ends. Square brackets hold non-standard residues; d marks the D form. Peptide text beside a SMILES is read from it. I, II: the chains in the order shown. Actinocin(9to1) = Cc1c2oc3c(C)ccc(C(=O)[*:1])c3nc-2c(C(=O)[*:2])c(N)c1=O; NMeV = CN[C@H](C(=O)O)C(C)C; Sar = CNCC(=O)O
Potency is the fitted concentration of half-maximal effect.

With `Oc1c(I)cc(Cl)c2cccnc12`, in experiment [1], the Potency entry was “inactive”.

With `CC/C(=C(/CC)c1ccc(O)cc1)c1ccc(O)cc1`, the Potency entry in experiment [2], in experiment [3], in experiment [4], in experiment [5], in [6] and in experiment [7] was “inactive” in each case. Also, the Potency entry in experiment [8], in experiment [9], in experiment [10] and in experiment [1] was “inactive” in each case.

In the case of `COC1=CC(=O)C[C@@H](C)[C@]12Oc1c(Cl)c(OC)cc(OC)c1C2=O`, the Potency result in experiment [2], in experiment [3], in [4], in experiment [5], in [6] and in experiment [7] was “inactive” throughout. The Potency result in experiment [8], in experiment [9], in experiment [10] and in experiment [1] was “inactive” throughout.

Take `CC(O)C(=O)O` (stereo not drawn): the Potency entry in experiment [2], in experiment [3], in experiment [4], in experiment [5], in [6] and in experiment [7] was “inactive” each time. The Potency result in experiment [8], in [9], in [10] and in experiment [1] was “inactive” in each case.

Turning to `O=C(O)CCCCC(=O)O`, the Potency entry in experiment [2], in experiment [3], in experiment [4], in [5], in experiment [6] and in [7] was “inactive” throughout. For the same compound, the Potency entry in experiment [8], in experiment [9], in experiment [10] and in [1] was “inactive” each time.

Turning to `NC(=NCCCCCCN=C(N)/N=C(\N)Nc1ccc(Cl)cc1)/N=C(\N)Nc1ccc(Cl)cc1`, the Potency in experiment [5] was 50.1 µM (active); in [6] it was 39.8 µM (active); in [7] it was 39.8 µM (active); in [8], 39.8 µM (active); in experiment [10] it was 50.1 µM (active).

With `CN(C)/N=N/c1nc[nH]c1C(N)=O`, the Potency result in experiment [2], in experiment [3], in [4], in experiment [5], in [6] and in [7] was “inactive” in each case. The Potency result in experiment [8], in experiment [9], in [10] and in experiment [1] was “inactive” throughout.

`Oc1ccc(O)cc1`: the Potency in [2] was 39.8 µM (active); in experiment [3], 39.8 µM (active); in experiment [4], 39.8 µM (active); in experiment [5], 50.1 µM (active); in [6] it was 39.8 µM (active); in experiment [8] it was 39.8 µM (active). Moreover, the Potency result in experiment [10] and in experiment [1] was “inactive” in each case.

As to `C=CCc1ccc(O)c(OC)c1`, the Potency entry in [2], in [3], in [4], in [5], in experiment [6] and in experiment [7] was “inactive” in each case. In addition, the Potency result in experiment [8], in experiment [9], in [10] and in [1] was “inactive” in each case.

Regarding `CC(=O)O[C@]1(C(C)=O)CC[C@H]2[C@@H]3C[C@H](C)C4=CC(=O)CC[C@]4(C)[C@H]3CC[C@@]21C`, the Potency was 31.6 µM (active) in experiment [3]; 39.8 µM (active) in experiment [5]; 39.8 µM (active) in experiment [6]; 31.6 µM (active) in experiment [7]; 31.6 µM (active) in experiment [8].

Consider `Oc1c(Cl)cc(Cl)cc1Sc1cc(Cl)cc(Cl)c1O`, for which the Potency entry in [4] is “inactive”. Further, the Potency in experiment [5] and in [7] was 50.1 µM (active) in each case.

With `Cc1c2oc3c(C)ccc(C(=O)N[C@@H]4C(=O)N[C@H](C(C)C)C(=O)N5CCC[C@H]5C(=O)N(C)CC(=O)N(C)[C@@H](C(C)C)C(=O)O[C@@H]4C)c3nc-2c(C(=O)N[C@@H]2C(=O)N[C@H](C(C)C)C(=O)N3CCC[C@H]3C(=O)N(C)CC(=O)N(C)[C@@H](C(C)C)C(=O)O[C@@H]2C)c(N)c1=O` (I: T[dV]P[Sar][NMeV] / II: T[dV]P[Sar][NMeV]; ester I:1-I:C, II:1-II:C; linker I:N-II:N via Actinocin(9to1)), in experiment [8], the Potency is 0.01 µM (active).

For `C[C@]12CC[C@@H]3c4ccc(O)cc4CC[C@H]3[C@@H]1CC[C@@H]2O`, the Potency result in experiment [2], in experiment [3], in experiment [4], in [5], in [6] and in [7] was “inactive” in each case. Besides, the Potency entry in experiment [8], in experiment [9], in experiment [10] and in experiment [1] was “inactive” in each case.

In the case of `CCCCCCc1ccc(O)cc1O`, the Potency result in experiment [2], in [4], in experiment [5], in experiment [6], in experiment [7] and in experiment [8] was “inactive” throughout. In addition, the Potency result in experiment [9], in experiment [10] and in experiment [1] was “inactive” throughout.

In the case of `COc1cccc2c1C(=O)c1c(O)c3c(c(O)c1C2=O)C[C@@](O)(C(C)=O)C[C@@H]3O[C@H]1C[C@H](N)[C@H](O)[C@H](C)O1`, the Potency in experiment [2] was 0.316 µM (active); in [4], 0.158 µM (active); in [5], 0.251 µM (active); in experiment [7], 2 µM (active); in [8], 0.631 µM (active); in experiment [9], 3.98 µM (active).

Turning to `O=c1ccc2ccccc2o1`, the Potency result in experiment [2], in experiment [3], in [4], in experiment [5], in experiment [6] and in [7] was “inactive” throughout. In addition, the Potency result in [8], in [9], in [10] and in experiment [1] was “inactive” each time.

On to `C=C(CC)C(=O)c1ccc(OCC(=O)O)c(Cl)c1Cl`, for which the Potency in [2] was 50.1 µM (active); in experiment [5], 50.1 µM (active); in experiment [6], 50.1 µM (active); in experiment [7], 50.1 µM (active); in [8], 50.1 µM (active); in experiment [9] it was 39.8 µM (active).

As for `CC(=O)Oc1ccc(C(c2ccc(OC(C)=O)cc2)c2ccccn2)cc1`, the Potency result in experiment [2], in [3], in experiment [4], in experiment [5], in experiment [6] and in experiment [7] was “inactive” in each case. The Potency result in [8], in experiment [9], in experiment [10] and in experiment [1] was “inactive” throughout.

For `COc1cccc2c1C(=O)c1c(O)c3c(c(O)c1C2=O)C[C@@](O)(C(=O)CO)C[C@@H]3O[C@H]1C[C@H](N)[C@H](O)[C@H](C)O1`, the Potency was 0.501 µM (active) in experiment [2]; 0.501 µM (active) in experiment [3]; 0.398 µM (active) in experiment [4]; 0.251 µM (active) in experiment [5]; 0.251 µM (active) in [6]; 1 µM (active) in experiment [7]. The Potency in experiment [8] was 0.631 µM (active); in experiment [9], 0.631 µM (active); in experiment [10], 0.398 µM (active); in experiment [1] it was 0.501 µM (active).

Consider `CC(C)(C)CC(C)(C)c1ccc(OCCOCC[N+](C)(C)Cc2ccccc2)cc1`, for which the Potency in experiment [2] was 39.8 µM (active); in experiment [3], 39.8 µM (active); in experiment [5] it was 31.6 µM (active); in experiment [6], 31.6 µM (active); in experiment [7] it was 25.1 µM (active); in experiment [8], 31.6 µM (active). In addition, the Potency in [9], in experiment [10] and in [1] was 39.8 µM (active) throughout.

For the compound `Nc1ccc(C(=O)O)cc1`, the Potency result in [2], in experiment [3], in experiment [4], in experiment [5], in experiment [6] and in experiment [7] was “inactive” throughout. Moreover, the Potency result in [8], in experiment [9], in experiment [10] and in experiment [1] was “inactive” in each case.

In the case of `O=C1OC(c2ccc(O)cc2)(c2ccc(O)cc2)c2ccccc21`, the Potency result in experiment [2], in experiment [3], in experiment [4], in experiment [5], in [6] and in [7] was “inactive” each time. For the same compound, the Potency entry in experiment [8], in experiment [9], in [10] and in experiment [1] was “inactive” in each case.

These data come from PubChem BioAssay (NCATS).
